# Activity calls are given as the source filed them. Rule for the calls: active = hit-call score of the fitted dose curve at least 0.9, where 1 is the maximum; inactive = score below 0.9.
# Tests used:
# Details in all cases: primary human HUVEC with PBMC; actives raise or lower the signal
# [1] = read-out: Monocyte Chemoattractant Protein-1 (MCP1), CCL2 (gene 6347); experiment: BSK_LPS_MCP1: BioMAP Diversity Plus: LPS Assay for Monocyte Chemoattractant Protein-1 (MCP1) Biomarker Activity (AID 2283081);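 for AC50: secreted MCP-1 protein quantified by ELISA in culture supernatant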
# In short: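 Values derive from bidirectional fitting against DMSO of ELISA-measured MCP-1 in a human primary endothelial and mononuclear cell co-culture, 24 h after chemical addition under LPS activation.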
# [2] = BSK_LPS_PGE2: BioMAP Diversity Plus: LPS Assay for Prostaglandin E2 (PGE2) Biomarker Activity (AID 2283082);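 for AC50: secreted prostaglandin E2 measured by ELISA in LPS-stimulated co-culture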
# In short: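 Endpoint derived from bidirectional curve fitting versus DMSO of ELISA-measured PGE2 in LPS-stimulated human primary vascular co-culture (HUVEC with PBMC) harvested at 24 h.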
# [3] = read-out: Tissue Factor, F3 (gene 2152); experiment: BSK_LPS_TissueFactor: BioMAP Diversity Plus: LPS Assay for Tissue Factor Biomarker Activity (AID 2283084)
# In short: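 Read-out: CD142 ELISA, 24 h. System: LPS-driven human endothelial/PBMC co-culture. Analysis: up- or down-signal fitted against DMSO.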
# [4] = read-out: Tumor necrosis factor (Homo sapiens) (UniProt P01375); experiment: BSK_LPS_TNFa: BioMAP Diversity Plus: LPS Assay for Tumour Necrosis Factor alpha (TNFa) Biomarker Activity (AID 2283085)
# In short: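 Primary human vascular co-culture of HUVEC and PBMC; TNFa ELISA 24 h after treatment, analysed as increase or decrease relative to DMSO control.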
# [5] = read-out: Vascular cell adhesion molecule 1 (VCAM1), VCAM1 (gene 7412); experiment: BSK_LPS_VCAM1: BioMAP Diversity Plus: LPS Assay for Vascular cell adhesion molecule 1 (VCAM1) Biomarker Activity (AID 2283086)
# In short: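 Primary human vascular co-culture (umbilical vein endothelium plus PBMC) stimulated with LPS received chemical; 24 h later VCAM-1 was read by ELISA. Overt cytotoxicity was assessed by sulforhodamine B staining of parallel cultures at the same time point.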
# [6] = read-out: CD38, CD38 (gene 952); experiment: BSK_SAg_CD38: BioMAP Diversity Plus: SAg Assay for CD38 Biomarker Activity (AID 2283087)
# In short: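 Fluorescence ELISA of cell-surface CD38 served as the read-out, with either increase or decrease fitted against DMSO controls. Cells were a human umbilical vein endothelium plus PBMC co-culture under SEB/TSST-1 stimulation, measured 24 h after dosing.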
# [7] = read-out: CD40, CD40 (gene 958); experiment: BSK_SAg_CD40: BioMAP Diversity Plus: SAg Assay for CD40 Biomarker Activity (AID 2283088)
# In short: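 Endpoint derived by fitting increases or decreases versus DMSO controls. CD40 is detected by fluorescence ELISA in a human vascular co-culture of endothelium and PBMC at 24 h.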
# [8] = read-out: CD69, CD69 (gene 969); experiment: BSK_SAg_CD69: BioMAP Diversity Plus: SAg Assay for CD69 Biomarker Activity (AID 2283089);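 for AC50: cell surface CD69 protein quantified by ELISA with fluorescence detection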
# In short: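 ELISA, fluorescence read-out: CD69 on human umbilical vein endothelial cell + PBMC co-culture, 24 h post-dosing. Gain or loss of signal fitted bidirectionally against DMSO baseline.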
# [9] = read-out: Monocyte Chemoattractant Protein-1 (MCP1), CCL2 (gene 6347); experiment: BSK_SAg_MCP1: BioMAP Diversity Plus: SAg Assay for Monocyte Chemoattractant Protein-1 (MCP1) Biomarker Activity (AID 2283090)
# In short: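 MCP-1 levels in the endothelial–PBMC SAg co-culture were quantified by ELISA at 24 h post-dosing; both increases and decreases versus DMSO scored. Cytotoxicity monitored by SRB total protein in parallel cultures.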
# [10] = read-out: Macrophage colony-stimulating factor (MCSF), CSF1 (gene 1435); experiment: BSK_LPS_MCSF: BioMAP Diversity Plus: LPS Assay for Macrophage colony-stimulating factor (MCSF) Biomarker Activity (AID 2283083)
# In short: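 Bidirectional fit versus DMSO of ELISA-measured M-CSF in co-cultured human umbilical vein endothelial cells and PBMC, sampled 24 h after dosing.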
# Chain of Tumor necrosis factor (Homo sapiens) (P01375 whole entry, looked up): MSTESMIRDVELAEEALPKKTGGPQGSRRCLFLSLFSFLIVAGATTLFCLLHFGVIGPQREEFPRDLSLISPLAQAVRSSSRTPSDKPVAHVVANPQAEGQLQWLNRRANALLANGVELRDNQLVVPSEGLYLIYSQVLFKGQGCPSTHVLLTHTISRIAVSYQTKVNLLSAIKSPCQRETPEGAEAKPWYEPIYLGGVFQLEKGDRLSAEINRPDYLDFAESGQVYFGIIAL
SMILES,outcome [1],outcome [2],outcome [3],outcome [4],outcome [5],outcome [6],outcome [7],outcome [8],outcome [9],outcome [10],AC50 [1],AC50 [2],AC50 [10],AC50 [3],AC50 [4],AC50 [5],AC50 [6],AC50 [7],AC50 [8]
CN(C)CCOC(c1ccccc1)c1ccccc1,inactive,inactive,inactive,inactive,inactive,inactive,inactive,inactive,inactive,–,–,–,–,–,–,–,–,–,–
COCN(COC)c1nc(N(COC)COC)nc(N(COC)COC)n1,inactive,inactive,inactive,inactive,inactive,inactive,inactive,inactive,inactive,inactive,–,–,–,–,–,–,–,–,–
CN(C)c1ccc(C(=C2C=CC(=[N+](C)C)C=C2)c2ccccc2)cc1,–,–,–,–,–,–,–,–,–,–,0.0133 µM (active),0.0082 µM (active),0.0379 µM (active),0.025 µM (active),0.0138 µM (active),0.00781 µM (active),0.0535 µM (active),0.00857 µM (active),0.00338 µM (active)
O=C(O)CCC(F)(F)C(F)(F)C(F)(F)C(F)(F)C(F)(F)C(F)(F)F,inactive,inactive,inactive,inactive,inactive,inactive,inactive,inactive,inactive,inactive,–,–,–,–,–,–,–,–,–
O=C1OC2(c3ccccc31)c1cc(I)c(O)c(I)c1Oc1c2cc(I)c(O)c1I,–,–,–,inactive,–,–,–,–,–,–,6.33 µM (active),3.14 µM (active),6.69 µM (active),19.8 µM (active),–,9.02 µM (active),7.06 µM (active),12 µM (active),10.5 µM (active)
CCC(C)c1ccccc1O (stereo not drawn),inactive,–,inactive,inactive,inactive,inactive,inactive,inactive,inactive,inactive,–,3.28 µM (active),–,–,–,–,–,–,–
Oc1cc2ccccc2cc1O,inactive,inactive,inactive,inactive,inactive,inactive,inactive,inactive,inactive,inactive,–,–,–,–,–,–,–,–,–
CCCCC(CC)C(=O)OCCOCCOCCOCCOC(=O)C(CC)CCCC (stereo not drawn),inactive,inactive,inactive,inactive,inactive,inactive,inactive,inactive,inactive,–,–,–,20 µM (active),–,–,–,–,–,–
CCCCCc1ccc(O)cc1,–,–,–,–,–,–,–,–,–,–,31.4 µM (active),1.39 µM (active),27.2 µM (active),29 µM (active),31.4 µM (active),32.4 µM (active),33.6 µM (active),29.6 µM (active),30.9 µM (active)
CCCCc1oc2ccccc2c1C(=O)c1cc(I)c(OCCN(CC)CC)c(I)c1,–,inactive,–,–,–,–,–,–,–,–,26.1 µM (active),–,10.8 µM (active),25.2 µM (active),23.5 µM (active),24.3 µM (active),12.4 µM (active),10.5 µM (active),11.4 µM (active)
C[C@]12CC[C@@H]3c4ccc(O)cc4CC[C@H]3[C@@H]1C[C@@H](O)[C@@H]2O,inactive,inactive,inactive,inactive,inactive,inactive,inactive,inactive,inactive,inactive,–,–,–,–,–,–,–,–,–
O=C1NS(=O)(=O)c2ccccc21,inactive,inactive,inactive,inactive,inactive,inactive,inactive,inactive,inactive,inactive,–,–,–,–,–,–,–,–,–
CCOC(=O)CN[C@@H](C(=O)N1CC[C@H]1C(=O)NCc1ccc(/C(N)=N/O)cc1)C1CCCCC1,inactive,inactive,inactive,inactive,inactive,inactive,inactive,inactive,–,inactive,–,–,–,–,–,–,–,–,–
C=CC(=O)OCCC(F)(F)C(F)(F)C(F)(F)C(F)(F)C(F)(F)C(F)(F)C(F)(F)C(F)(F)F,inactive,inactive,inactive,inactive,inactive,inactive,inactive,inactive,–,inactive,–,–,–,–,–,–,–,–,–
